# Assay results from PubChem BioAssay (NCI).
# About 83,000 compounds went through this panel and 20% of them were active in at least one assay; those are over-represented in the sample as a whole.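 A percent growth of 40 corresponds to 60% growth inhibition; 0 means no net growth; -100 means all cells died. Active threshold: below 10.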 Unmarked numbers belong to inactive results. Calls of active or inactive are those of the source.
# Columns and labels:
# Experiment in all cases: NCI-60 one-dose screen, 48 h (100 = growth as untreated, 0 = no growth, -100 = all killed)
# Conditions in all cases: 10 µM unless noted
# EKVX NSCLC = test system: EKVX NSCLC
# SN12C renal = test system: SN12C renal
# UO-31 renal = test system: UO-31 renal
# TK-10 renal = test system: TK-10 renal
# ACHN renal = test system: ACHN renal
# CAKI-1 renal = test system: CAKI-1 renal
# CCRF-CEM leukemia = test system: CCRF-CEM leukemia
# MOLT-4 leukemia = test system: MOLT-4 leukemia
# SR leukemia = test system: SR leukemia
# RPMI-8226 leukemia = test system: RPMI-8226 leukemia
# OVCAR-8 ovarian = test system: OVCAR-8 ovarian
# OVCAR-5 ovarian = test system: OVCAR-5 ovarian
# OVCAR-4 ovarian = test system: OVCAR-4 ovarian
# SK-OV-3 ovarian = test system: SK-OV-3 ovarian
# IGROV1 ovarian = test system: IGROV1 ovarian
# OVCAR-3 ovarian = test system: OVCAR-3 ovarian
# HS 578T breast = test system: HS 578T breast
# NCI/ADR-RES ovarian = test system: NCI/ADR-RES ovarian
# T-47D breast = test system: T-47D breast
# A498 renal = test system: A498 renal
SMILES,growth (EKVX NSCLC) [%],growth (SN12C renal) [%],growth (UO-31 renal) [%],growth (TK-10 renal) [%],growth (ACHN renal) [%],growth (CAKI-1 renal) [%],growth (CCRF-CEM leukemia),growth (MOLT-4 leukemia),growth (SR leukemia),growth (RPMI-8226 leukemia),growth (OVCAR-8 ovarian) [%],growth (OVCAR-5 ovarian) [%],growth (OVCAR-4 ovarian) [%],growth (SK-OV-3 ovarian) [%],growth (IGROV1 ovarian) [%],growth (OVCAR-3 ovarian) [%],growth (HS 578T breast) [%],growth (NCI/ADR-RES ovarian) [%],growth (T-47D breast),growth (A498 renal) [%]
COC(=O)c1ccc(NC(=S)N2CCc3ccc([N+](=O)[O-])cc3C2)cc1O,99.2,99.8,85.5,137,95.4,92.7,94.9%,91.7%,95.5%,101%,101,103,112,98.4,99,116,102,107,103%,–
COc1cc2cc(Oc3ccc(NC(=O)c4cccc(C(F)(F)F)c4)cc3)c(C)nc2cc1OCCN1CCCCC1,93.2,76.2,69.3,143,80.5,57.4,–,1.53% (active),-40.6% (active),-10.4% (active),–,98.7,68.1,101,81.5,–,70,75.4,-25.8% (active),78.6
COc1ccccc1C(=O)CSc1nc(Nc2ccc(S(N)(=O)=O)cc2)c2ccccc2n1,92.6,81.1,90.6,116,92.1,91.1,–,93%,64.3%,90.8%,90.5,90.8,86.6,121,95.5,–,96.9,106,89.6%,99.8
CCN1C(=S)N(CC)C2C1NN=C1SC(c3ccccc3)=CC(=O)N12 (centres undefined),106,110,113,103,103,98.6,97.5%,97.7%,52.1%,–,–,107,115,110,109,119,114,99.6,108%,118
COc1ccc(C(=O)/C=C/c2ccc(OCc3ccc(Cl)cc3)c(OC)c2)cc1OC,62.2,76.6,54.1,110,73.4,–,22.5%,38.6%,7.68% (active),-2.25% (active),58.4,100,68.6,82.9,73.5,78.5,82,55.2,50.6%,–
Cc1cccc(/C=C/c2nn3c(-c4ccco4)nnc3s2)c1,81.3,94.8,83.7,101,102,–,99.4%,104%,79%,100%,100,98.2,98.7,114,98.6,–,106,91.6,89.2%,77.5
Nc1c(C(=O)Nc2ccc(C(F)(F)F)cc2)sc2nc(-c3cnccn3)cc(-c3cccs3)c12,76.1,94.9,59.5,174,43.3,16.2,84.7%,75.7%,66.3%,72.2%,–,102,63.5,88.1,83.9,96,70.3,78.2,90.3%,–
COc1ccc(C(=O)/C=C/c2ccc(Oc3nc(NCCO)nc(N4CCOCC4)n3)c(OC)c2)cc1,90.1,86.2,67.4,140,62.5,56,9.43% (active),10.6%,5.16% (active),9.42% (active),69.6,–,81.8,108,78.6,101,78.1,82.9,94.1%,–
